From PubChem BioAssay (NCATS)
Inconclusive results are not listed. Unless noted, the call rests on the fitted dose curve; in most records, active means well fitted curve in either direction with a large enough effect (not every such curve was filed as active); inconclusive means small, poorly fitted or top-dose-only effect, or another doubt; inactive means flat fitted curve, though single readings scatter.

Legend:
[1] = AP1 Signaling Pathway (AID 357); conditions: ME-180 AP-1-bla reporter, EGF-induced, beta-lactamase ratio, 5 h; at 17.2 µM (top of the series) unless noted;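 further: ME-180 reporter cells stimulated with EGF at its EC50 level; on the % scale 0 is the no-effect control and ±100 the full control effect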
In short: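 Titration-series screen for positive or negative modulators of EC50 EGF-induced signaling in ME-180 cells carrying an AP-1-driven beta-lactamase reporter. After 5 hours at 37 degrees Celsius, CCF4 460nm/530nm emission ratio gave %Activity; AC50 values derived.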

[2] = NFAT Signaling Pathway (AID 444); conditions: Jurkat NFAT-bla M1, carbachol, beta-lactamase ratio, 5 h; at 17.2 µM (top of the series) unless noted;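 further: carbachol stimulus at about its EC50 of 1 µM final; on the % scale 0 is the no-effect control and ±100 the full control effect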
In short: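 Read-out: CCF4 FRET ratio (460 nm/530 nm) after 1 h RT dye loading, used for %activity and AC50 from titration series. Cells: Jurkat NFAT-β-lactamase/M1 line, treated with compound plus 1 uM carbachol for 5 h, 37 °C.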

[3] = Stat Signaling Pathway (AID 446); conditions: ME-180 (cervical carcinoma) SIE beta-lactamase reporter, IL-6 stimulated, 5 h; at 17.2 µM (top of the series) unless noted;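 further: ME-180 cervical cancer cells given 40 pM IL-6 alongside compound; SIE-controlled beta-lactamase reporter measured as 460/530 nm FRET emission ratio; on the % scale 0 is the no-effect control and ±100 the full control effect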
In short: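 FRET read-out (405 nm excitation, 460/530 nm emission) of a beta-lactamase reporter under a STAT-inducible element in ME-180 cervical carcinoma cells. Cells with compound receive 40 pM IL-6 for 5 h. Values are normalised to AC90 stimulation and AC90 JAK-inhibitor controls.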

[4] = target: Glucocorticoid receptor (Homo sapiens) (UniProt P04150); assay: GR-GFP Redistribution (AID 450;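 active means compounds whose dose series gives a full or clear partial fitted curve of increased nuclear translocation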; further: potency means the concentration at half of the fitted maximal effect)
Sequence of Glucocorticoid receptor (Homo sapiens) (P04150 whole entry, looked up): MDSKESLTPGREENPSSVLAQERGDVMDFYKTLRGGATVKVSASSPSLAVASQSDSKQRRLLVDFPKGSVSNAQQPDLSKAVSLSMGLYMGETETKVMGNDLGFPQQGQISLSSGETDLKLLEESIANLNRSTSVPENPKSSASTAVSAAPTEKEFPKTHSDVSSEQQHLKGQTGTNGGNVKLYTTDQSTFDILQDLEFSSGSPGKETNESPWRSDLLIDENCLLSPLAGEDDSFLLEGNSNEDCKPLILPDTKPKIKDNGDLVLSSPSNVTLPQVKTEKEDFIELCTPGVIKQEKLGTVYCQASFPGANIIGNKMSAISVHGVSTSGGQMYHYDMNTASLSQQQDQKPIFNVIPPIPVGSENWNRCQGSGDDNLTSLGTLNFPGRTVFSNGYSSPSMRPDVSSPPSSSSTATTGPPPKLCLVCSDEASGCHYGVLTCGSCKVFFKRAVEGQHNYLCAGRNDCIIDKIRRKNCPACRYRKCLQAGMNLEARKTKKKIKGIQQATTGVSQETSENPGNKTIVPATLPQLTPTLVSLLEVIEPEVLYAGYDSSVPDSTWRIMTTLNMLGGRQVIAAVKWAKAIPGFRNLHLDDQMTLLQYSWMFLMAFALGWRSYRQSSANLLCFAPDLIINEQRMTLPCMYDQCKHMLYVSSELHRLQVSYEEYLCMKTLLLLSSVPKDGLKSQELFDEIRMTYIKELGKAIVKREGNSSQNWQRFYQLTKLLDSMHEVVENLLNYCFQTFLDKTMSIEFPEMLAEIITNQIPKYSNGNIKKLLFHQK

O=CN1CCN(C(=O)CN2C(=O)c3ccccc3C2=O)CC1
inactive: activity change, negative = inhibition [1] 10.2% | activity change, negative = inhibition [2] 11.9% | activity, negative = inhibition [3] 6.47% | Potency [4] > 20.6 µM

CC(=O)C1=C(O)C(=O)N(c2ccc(Br)cn2)C1c1ccccc1F (stereo not given)
inactive: activity change, negative = inhibition [1] -1.6% | activity change, negative = inhibition [2] 1.82% | activity, negative = inhibition [3] -16.8% | Potency [4] > 20.6 µM

CSc1nc2sc3c(c2c2nncn12)CCC3
inactive: activity change, negative = inhibition [1] -7.57% | activity change, negative = inhibition [2] -18% | activity, negative = inhibition [3] -3.42% | Potency [4] > 20.6 µM

CCn1c(SCC(=O)NCc2ccco2)nnc1-c1ccc(N)cc1
inactive: activity change, negative = inhibition [1] 0.344% | activity change, negative = inhibition [2] 16.3% | activity, negative = inhibition [3] -0.962% | Potency [4] > 20.6 µM

CCCCNC(=O)c1cc2n(n1)C(C(F)(F)F)CC(c1ccccc1)N2 (stereo not given)
inactive: activity change, negative = inhibition [1] -14.9% | activity change, negative = inhibition [2] 11.1% | activity, negative = inhibition [3] -0.224% | Potency [4] > 20.6 µM

CCCc1nc2n[nH]c(N)c2c2c1COC(C)(C)C2
inactive: activity change, negative = inhibition [1] 2.75% | activity change, negative = inhibition [2] -0.018% | activity, negative = inhibition [3] 2.38% | Potency [4] > 20.6 µM

O=C(Nc1ccccn1)NC(C(F)(F)F)C(F)(F)F
inactive: activity change, negative = inhibition [1] -3.59% | activity change, negative = inhibition [2] 6.68% | activity, negative = inhibition [3] -3.68% | Potency [4] > 20.6 µM

Cc1c(/C(O)=C2\C(=O)C(=O)N(CCN(C)C)C2c2cccs2)cnn1-c1ccccc1 (stereo not given)
inactive: activity change, negative = inhibition [1] 6.26% | activity change, negative = inhibition [2] -10.6% | activity, negative = inhibition [3] -3.53% | Potency [4] > 20.6 µM

Cc1c(NC(=O)C(CC(=O)O)NCc2ccco2)c(=O)n(-c2ccccc2)n1C (stereo not given)
inactive: activity change, negative = inhibition [1] -3.94% | activity change, negative = inhibition [2] 5.18% | activity, negative = inhibition [3] 1.34% | Potency [4] > 20.6 µM

Cn1c(CSc2ncn[nH]2)nc2ccccc21
inactive: activity change, negative = inhibition [1] -5.65% | activity change, negative = inhibition [2] 3.91% | activity, negative = inhibition [3] 20.6% | Potency [4] > 20.6 µM

CCCOc1ccc(C2/C(=C(/O)c3ccccc3)C(=O)C(=O)N2CCCN(C)C)cc1OC (stereo not given)
inactive: activity change, negative = inhibition [1] 13.7% | activity change, negative = inhibition [2] 3.58% | activity, negative = inhibition [3] 10.3% | Potency [4] > 20.6 µM

CC(=O)N[C@H]1C[C@@H]1c1ccccc1
inactive: activity change, negative = inhibition [1] 5.08% | activity change, negative = inhibition [2] -8.6% | activity, negative = inhibition [3] 12.8% | Potency [4] > 20.6 µM

CCC1(C)Cc2c(sc3nc4n(c(=O)c23)CCS4)CO1 (stereo not given)
inactive: activity change, negative = inhibition [1] -20.5% | activity change, negative = inhibition [2] -16.6% | activity, negative = inhibition [3] -2.05% | Potency [4] > 20.6 µM

O=C(O)C(O)c1ccco1 (stereo not given)
inactive: activity change, negative = inhibition [1] -5.38% | activity change, negative = inhibition [2] -2.98% | activity, negative = inhibition [3] 1.78% | Potency [4] > 20.6 µM

N#CC1=C(N)N2C(=C(C#N)C1c1ccccc1)Sc1ccccc12 (stereo not given)
inactive: activity change, negative = inhibition [1] 17.5% | activity change, negative = inhibition [2] -26.8% | activity, negative = inhibition [3] 3.71% | Potency [4] > 20.6 µM

O=C1C2ON(c3ccccc3)C(c3cccnc3)C2C(=O)N1c1ccccc1 (stereo not given)
inactive: activity change, negative = inhibition [1] -5.35% | activity change, negative = inhibition [2] -5.72% | activity, negative = inhibition [3] 1.24% | Potency [4] > 20.6 µM

CCN(CC)CCN1C(=O)C(=O)/C(=C(/O)c2c(C)[nH]c(C(=O)OC)c2C)C1c1ccco1 (stereo not given)
inactive: activity change, negative = inhibition [1] 6.74% | activity change, negative = inhibition [2] -2.14% | activity, negative = inhibition [3] -0.9% | Potency [4] > 20.6 µM

NC(=O)C(c1ccccc1)C1CCCC1 (stereo not given)
inactive: activity change, negative = inhibition [1] -5.55% | activity change, negative = inhibition [2] 1.68% | activity, negative = inhibition [3] 15.2% | Potency [4] > 20.6 µM

CCOc1ccc(-c2nc(C#N)c(N3CCN(CC)CC3)o2)cc1
inactive: activity change, negative = inhibition [1] -12.4% | activity change, negative = inhibition [2] 21% | activity, negative = inhibition [3] 19.7% | Potency [4] > 20.6 µM

CCOC(=O)C1CCN(c2ncnc3c2cnn3-c2ccc(OC)cc2)CC1
inactive: activity change, negative = inhibition [1] 4.62% | activity change, negative = inhibition [2] -5.45% | activity, negative = inhibition [3] 1.28% | Potency [4] > 20.6 µM

CCOC(=O)c1c(C)n(C)c2ccc(OC)c(NC(=O)CN3CCC4(CC3)OCCO4)c12
inactive: activity change, negative = inhibition [1] -3.92% | activity change, negative = inhibition [2] 1.31% | activity, negative = inhibition [3] 3.03% | Potency [4] > 20.6 µM

CCN(CC)CCCN1C(=O)C(=O)/C(=C(/O)c2ccccc2)C1c1cc(OC)ccc1OC (stereo not given)
inactive: activity change, negative = inhibition [1] 3.34% | activity change, negative = inhibition [2] 7.04% | activity, negative = inhibition [3] 3.31% | Potency [4] > 20.6 µM

CC1(c2ccco2)NC(=O)NC1=O (stereo not given)
inactive: activity change, negative = inhibition [1] 5.26% | activity change, negative = inhibition [2] 1.83% | activity, negative = inhibition [3] 5.48% | Potency [4] > 20.6 µM

CC(O)Cn1ccccc1=N (stereo not given)
inactive: activity change, negative = inhibition [1] -4.75% | activity change, negative = inhibition [2] 25.6% | activity, negative = inhibition [3] 3.45% | Potency [4] > 20.6 µM

N#CCCN(C(=O)c1ccco1)c1ccccc1
inactive: activity change, negative = inhibition [1] -22.8% | activity change, negative = inhibition [2] 2.26% | activity, negative = inhibition [3] 9.28% | Potency [4] > 20.6 µM
